This passage reports binding signal results from article PMC5700166.

Residue numbers refer to the chain shown, from its start.

Assay in all cases: protein-binding microarray (PBM); PBM: ~300 nM protein, 6 mM HEPES pH 7.8, 80 mM KCl, 0.5 mM EDTA, 0.5 mM EGTA, 6% glycerol, 35 ng/ul poly-dIdC, 1% milk, 1 h, room temperature; Ap Aiptasia and Nv Nematostella (sea anemones) / Co Capsaspora / Aq Amphimedon (sponge) / Dm Drosophila / Hu human; RHD is the Rel homology domain; high values mean tight binding
Common to all, as to settings: dsDNA, one strand shown

In one test the target is T1, GST-Ap-NF-kB RHD (Exaiptasia pallida (Aiptasia), UniProt A0A913YAJ5 2-422).
T1 sequence: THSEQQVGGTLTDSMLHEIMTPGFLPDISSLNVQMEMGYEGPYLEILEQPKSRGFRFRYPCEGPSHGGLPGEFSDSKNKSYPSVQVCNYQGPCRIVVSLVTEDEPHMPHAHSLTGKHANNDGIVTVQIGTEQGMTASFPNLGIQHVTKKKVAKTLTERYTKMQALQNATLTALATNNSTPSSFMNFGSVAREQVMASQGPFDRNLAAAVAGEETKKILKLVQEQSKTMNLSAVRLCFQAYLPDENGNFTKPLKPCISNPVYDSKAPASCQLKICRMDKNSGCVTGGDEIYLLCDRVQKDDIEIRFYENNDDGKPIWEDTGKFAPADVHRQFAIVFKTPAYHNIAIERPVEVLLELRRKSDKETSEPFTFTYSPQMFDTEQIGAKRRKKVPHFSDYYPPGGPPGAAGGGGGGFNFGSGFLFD

The target of test [1] is T2, GST-Nv-NF-kB (Cys allele) (Nematostella vectensis, UniProt E5G601 2-411).
T2 sequence: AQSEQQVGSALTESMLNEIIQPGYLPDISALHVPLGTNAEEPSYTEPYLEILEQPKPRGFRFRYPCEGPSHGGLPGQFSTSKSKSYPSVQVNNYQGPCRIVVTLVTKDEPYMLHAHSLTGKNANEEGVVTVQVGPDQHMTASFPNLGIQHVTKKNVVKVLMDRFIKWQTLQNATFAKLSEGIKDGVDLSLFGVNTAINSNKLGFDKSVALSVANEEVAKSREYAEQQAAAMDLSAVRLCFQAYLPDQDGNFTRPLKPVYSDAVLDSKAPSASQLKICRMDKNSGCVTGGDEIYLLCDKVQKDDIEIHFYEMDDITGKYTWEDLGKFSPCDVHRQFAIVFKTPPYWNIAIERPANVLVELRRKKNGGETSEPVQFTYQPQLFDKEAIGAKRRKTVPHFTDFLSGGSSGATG

Test [2] deals with T3, GST-Nv-NF-kB (Ser allele) (Nematostella vectensis, UniProt A7UNT2 2-411).
T3 sequence: T2 sequence with Q21R, C66S, S207N, E215Q, V217A, E225K, A268E, D399E

The next test addresses T4, GST-Co-NF-kB (Capsaspora owczarzaki, UniProt F1ARL5 200-546).
T4 sequence: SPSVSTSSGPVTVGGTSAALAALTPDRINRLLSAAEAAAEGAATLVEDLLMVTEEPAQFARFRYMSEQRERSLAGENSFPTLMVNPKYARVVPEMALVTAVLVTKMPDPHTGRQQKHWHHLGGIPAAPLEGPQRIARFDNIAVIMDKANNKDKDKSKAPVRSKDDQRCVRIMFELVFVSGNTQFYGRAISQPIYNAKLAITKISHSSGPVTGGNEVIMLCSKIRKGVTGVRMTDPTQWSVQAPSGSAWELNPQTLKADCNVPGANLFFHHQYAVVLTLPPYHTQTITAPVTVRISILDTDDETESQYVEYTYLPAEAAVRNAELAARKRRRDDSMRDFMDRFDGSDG

Another test addresses T5, GST-Dm-Relish (Drosophila melanogaster, UniProt Q94527 99-473).
T5 sequence: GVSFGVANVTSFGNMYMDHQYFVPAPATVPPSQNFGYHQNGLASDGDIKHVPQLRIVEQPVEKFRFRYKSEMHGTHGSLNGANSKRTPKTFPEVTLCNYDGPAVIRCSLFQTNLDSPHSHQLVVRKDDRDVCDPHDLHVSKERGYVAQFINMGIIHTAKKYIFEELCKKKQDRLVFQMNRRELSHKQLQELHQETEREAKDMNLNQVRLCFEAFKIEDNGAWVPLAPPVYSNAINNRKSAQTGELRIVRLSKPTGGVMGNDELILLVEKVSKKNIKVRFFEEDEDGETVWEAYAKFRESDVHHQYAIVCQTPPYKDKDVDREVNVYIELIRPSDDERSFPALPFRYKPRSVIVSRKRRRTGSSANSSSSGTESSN

The next test addresses T6, GST-Aq-NF-kB (Amphimedon queenslandica, UniProt A9Y5G7 2-389).
T6 sequence: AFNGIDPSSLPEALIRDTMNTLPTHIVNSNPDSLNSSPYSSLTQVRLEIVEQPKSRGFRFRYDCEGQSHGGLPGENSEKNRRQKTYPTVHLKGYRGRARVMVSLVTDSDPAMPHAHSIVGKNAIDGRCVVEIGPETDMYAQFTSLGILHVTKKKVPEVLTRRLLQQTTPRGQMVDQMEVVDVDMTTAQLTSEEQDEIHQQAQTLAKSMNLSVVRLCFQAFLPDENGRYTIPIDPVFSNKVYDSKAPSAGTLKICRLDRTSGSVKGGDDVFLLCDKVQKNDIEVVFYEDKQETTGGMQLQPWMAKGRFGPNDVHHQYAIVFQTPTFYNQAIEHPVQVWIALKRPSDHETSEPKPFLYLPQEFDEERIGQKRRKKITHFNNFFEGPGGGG

Another test concerns the target GST-Hu-p50 (Homo sapiens, UniProt P19838 7-356).

GST-Hu-p50, sequence (P19838 7-356): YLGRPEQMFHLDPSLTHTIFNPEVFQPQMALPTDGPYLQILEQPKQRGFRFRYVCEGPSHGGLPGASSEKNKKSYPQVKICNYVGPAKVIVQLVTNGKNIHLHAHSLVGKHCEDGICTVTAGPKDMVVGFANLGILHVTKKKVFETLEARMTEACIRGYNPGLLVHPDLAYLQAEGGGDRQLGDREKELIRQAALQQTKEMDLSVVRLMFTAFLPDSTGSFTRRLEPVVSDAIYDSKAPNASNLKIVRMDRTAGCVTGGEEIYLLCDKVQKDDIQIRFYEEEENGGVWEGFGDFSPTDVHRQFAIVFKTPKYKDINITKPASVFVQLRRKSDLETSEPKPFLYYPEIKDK

Consider “CCGATTAACATCAAGTATCCCCCTGATGTTAATCGGGTCTTGATTCGCTTGACGCTGCTG”, for which the binding signal in the test with GST-Ap-NF-kB RHD was found to be 6.69 z-score; in test [1], 5.06 z-score; in test [2] it was 6.27 z-score; with GST-Co-NF-kB it was 7.27 z-score; with GST-Dm-Relish it was 4.38 z-score; with GST-Aq-NF-kB, 4.99 z-score. The binding signal with GST-Hu-p50 was 5.34 z-score.

With “CCGATTAACATCAAAATACCCCCTGATGTTAATCGGGTCTTGATTCGCTTGACGCTGCTG”, the binding signal was 9.02 z-score with GST-Ap-NF-kB RHD; 7.56 z-score in test [1]; 8.62 z-score in test [2]; 7.21 z-score with GST-Co-NF-kB; 7.72 z-score in the test with GST-Dm-Relish; 7.21 z-score with GST-Aq-NF-kB. This sequence also yielded a binding signal with GST-Hu-p50 of 6.58 z-score.

For the sequence “CCGATTAACATCAGGGGAGGGAATGATGTTAATCGGGTCTTGATTCGCTTGACGCTGCTG”, the binding signal with GST-Ap-NF-kB RHD was 3.95 z-score; in test [1], 5.44 z-score; in test [2] it was 5.03 z-score; in the test with GST-Co-NF-kB, 5.53 z-score; with GST-Dm-Relish it was 2.13 z-score; with GST-Aq-NF-kB, 5.17 z-score. Also, the binding signal in the test with GST-Hu-p50 was found to be 3.3 z-score.

With “CCGATTAACATCACACTTTTCCCTGATGTTAATCGGGTCTTGATTCGCTTGACGCTGCTG”, the binding signal was determined as 3.17 z-score with GST-Ap-NF-kB RHD; 4.45 z-score in test [1]; 6.11 z-score in test [2]; 4.46 z-score with GST-Co-NF-kB; 1.59 z-score with GST-Dm-Relish; 3.57 z-score with GST-Aq-NF-kB. Further, the binding signal with GST-Hu-p50 was found to be 2.84 z-score.

“CCGATTAACATCAAAGCTTCCCCTGATGTTAATCGGGTCTTGATTCGCTTGACGCTGCTG”: the binding signal with GST-Ap-NF-kB RHD worked out at 5.17 z-score; in test [1], 6.28 z-score; in test [2], 7.74 z-score; with GST-Co-NF-kB it was 7.56 z-score; in the test with GST-Dm-Relish, 3.8 z-score; with GST-Aq-NF-kB it was 4.64 z-score. This sequence also yielded a binding signal with GST-Hu-p50 of 5.4 z-score.

As for “CCGATTAACATCAGGGGGGAATATGATGTTAATCGGGTCTTGATTCGCTTGACGCTGCTG”, the binding signal turned out to be 7.1 z-score with GST-Ap-NF-kB RHD; 6.54 z-score in test [1]; 7.41 z-score in test [2]; 10.2 z-score in the test with GST-Co-NF-kB; 5.21 z-score in the test with GST-Dm-Relish; 6.44 z-score with GST-Aq-NF-kB. The sequence further yielded a binding signal with GST-Hu-p50 of 6.79 z-score.

Regarding “CCGATTAACATCAGGGTATTTTATGATGTTAATCGGGTCTTGATTCGCTTGACGCTGCTG”, the binding signal in the test with GST-Ap-NF-kB RHD was determined as 5.82 z-score; in test [1], 8.31 z-score; in test [2], 7.61 z-score; with GST-Co-NF-kB, 3.22 z-score; with GST-Dm-Relish, 5.65 z-score; with GST-Aq-NF-kB, 7.07 z-score. Also, in the test with GST-Hu-p50, the binding signal amounted to 5.87 z-score.

With “CCGATTAACATCAGGGGGAAACCTGATGTTAATCGGGTCTTGATTCGCTTGACGCTGCTG”, the binding signal came to 8.24 z-score with GST-Ap-NF-kB RHD; 8.06 z-score in test [1]; 9.71 z-score in test [2]; 9.35 z-score with GST-Co-NF-kB; 7.54 z-score with GST-Dm-Relish; 7.94 z-score with GST-Aq-NF-kB. Besides, the binding signal with GST-Hu-p50 came to 7.23 z-score.

“CCGATTAACATCACTTATCCCCCTGATGTTAATCGGGTCTTGATTCGCTTGACGCTGCTG”: the binding signal with GST-Ap-NF-kB RHD worked out at 4.81 z-score; in test [1] it was 3.72 z-score; in test [2], 4.72 z-score; with GST-Co-NF-kB, 6.68 z-score; in the test with GST-Dm-Relish, 2.71 z-score; with GST-Aq-NF-kB, 3.72 z-score. The sequence also registered a binding signal in the test with GST-Hu-p50 of 4.19 z-score.

As for “CCGATTAACATCAACATTACCCCTGATGTTAATCGGGTCTTGATTCGCTTGACGCTGCTG”, the binding signal with GST-Ap-NF-kB RHD stood at 2.39 z-score; in test [1], 2.88 z-score; in test [2], 3.43 z-score; in the test with GST-Co-NF-kB, 4.07 z-score; with GST-Dm-Relish, 1.42 z-score; with GST-Aq-NF-kB it was 2.86 z-score. In the test with GST-Hu-p50, this sequence registered a binding signal of 3.24 z-score.

As to “CCGATTAACATCAGATTTCCCCCTGATGTTAATCGGGTCTTGATTCGCTTGACGCTGCTG”, the binding signal with GST-Ap-NF-kB RHD is 8.72 z-score; in test [1], 8.96 z-score; in test [2] it was 10.8 z-score; in the test with GST-Co-NF-kB it was 11 z-score; in the test with GST-Dm-Relish it was 6.42 z-score; with GST-Aq-NF-kB, 7.34 z-score. In addition, in the test with GST-Hu-p50, the binding signal worked out at 7.39 z-score.

In the case of “CCGATTAACATCAGGGGATTAACTGATGTTAATCGGGTCTTGATTCGCTTGACGCTGCTG”, the binding signal worked out at 5.48 z-score with GST-Ap-NF-kB RHD; 6.31 z-score in test [1]; 7.11 z-score in test [2]; 2.99 z-score with GST-Co-NF-kB; 8.54 z-score with GST-Dm-Relish; 5.82 z-score with GST-Aq-NF-kB. Further, the binding signal in the test with GST-Hu-p50 worked out at 4.93 z-score.
